Measurements published in PubChem BioAssay (NCI).
The panel holds about 83,000 compounds, 20% with a hit somewhere; the sample as a whole holds those more often.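 Growth was measured after 48 h exposure to one concentration of compound in 96-well plates. Values under 10 count as active.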 Calls of active or inactive are those of the source.

Experiments:
Experiment in all cases: NCI-60 one-dose screen, 48 h (100 = growth as untreated, 0 = no growth, -100 = all killed)
NCI-H23 lung = settings: 10 µM unless noted
NCI-H322M lung = settings: 10 µM unless noted
HOP-62 NSCLC = settings: 10 µM unless noted
NCI-H460 lung = settings: 10 µM unless noted
HOP-92 NSCLC = settings: 10 µM unless noted
786-0 renal = settings: 10 µM unless noted
COLO 205 colon = settings: 10 µM unless noted
NCI-H522 lung = settings: 10 µM
A549/ATCC NSCLC = settings: 10 µM unless noted

Measured: growth

c1ccc(-c2n(Cc3ccc4ccccc4n3)c3ccccc3[n+]2Cc2ccc3ccccc3n2)cc1
inactive: NCI-H322M lung 14.3% | 786-0 renal 11.9%
active: NCI-H23 lung -5.45% | HOP-62 NSCLC -1.08% | NCI-H460 lung 1.2% | HOP-92 NSCLC -18.8% | COLO 205 colon -69.2%

O=C(Nc1ccccc1)Oc1cccc2cccnc12
active: NCI-H522 lung -4.77%
inactive: NCI-H23 lung 87.1% | NCI-H322M lung 138% | HOP-62 NSCLC 99.6% | NCI-H460 lung 74.8% | A549/ATCC NSCLC 93.3% | 786-0 renal 99.9% | COLO 205 colon 72.1%

Cc1ccccc1-n1nnc(C(=O)Nc2nc(-c3ccccc3)c(-c3ccccc3)s2)c1C
inactive: NCI-H23 lung 76.3% [50 µM] | NCI-H322M lung 84.4% [50 µM] | HOP-62 NSCLC 84.8% [50 µM] | NCI-H460 lung 73.2% [50 µM] | HOP-92 NSCLC 62.3% [50 µM] | A549/ATCC NSCLC 65.4% [50 µM] | 786-0 renal 87.4% [50 µM] | COLO 205 colon 92.8% [50 µM]

Cc1cc(=O)c2c(C)ccc(C)c2[nH]1
inactive: NCI-H23 lung 100% | NCI-H322M lung 109% | HOP-62 NSCLC 104% | NCI-H460 lung 111% | NCI-H522 lung 96.2% | A549/ATCC NSCLC 93.1% | 786-0 renal 96.4% | COLO 205 colon 125%

COc1cc(/C=C2\C(=O)N(c3c(Cl)cccc3Cl)c3ccccc32)cc(OC)c1O
active: NCI-H460 lung -4.41%
inactive: NCI-H23 lung 48.1% | NCI-H322M lung 48.2% | HOP-62 NSCLC 48.6% | NCI-H522 lung 28% | A549/ATCC NSCLC 16.9% | 786-0 renal 13.9% | COLO 205 colon 74.8%

Cc1cc(=O)[nH]n1-c1cc(Cl)ccc1N
inactive: NCI-H23 lung 107% | NCI-H322M lung 112% | HOP-62 NSCLC 103% | NCI-H460 lung 113% | HOP-92 NSCLC 114% | A549/ATCC NSCLC 105% | 786-0 renal 104% | COLO 205 colon 103%

c1ccc(-c2n(Cc3ccc4ccccc4c3)c3ccccc3[n+]2Cc2ccc3ccccc3c2)cc1
active: NCI-H23 lung -20.9% | NCI-H322M lung 3.63% | HOP-62 NSCLC 4.19% | NCI-H460 lung -82.1% | HOP-92 NSCLC -40.4% | A549/ATCC NSCLC 5.14% | 786-0 renal -94.8% | COLO 205 colon -70.7%

Oc1ccc2ccccc2c1C1NN=C(c2ccccc2)S1 (stereo not given)
inactive: NCI-H23 lung 35% | NCI-H322M lung 29.2% | HOP-62 NSCLC 28.8% | HOP-92 NSCLC 42.8% | A549/ATCC NSCLC 18% | COLO 205 colon 16.6%
active: NCI-H460 lung -27.8% | 786-0 renal 6.82%

COc1cccc(C2CC(=O)Nc3cc4c(cc32)OCO4)c1OC (stereo not given)
inactive: NCI-H23 lung 92.3% | NCI-H322M lung 88.3% | HOP-62 NSCLC 98.2% | NCI-H460 lung 102% | NCI-H522 lung 87.4% | A549/ATCC NSCLC 89.8% | 786-0 renal 114%

Cc1c(C)n(CC(O)CNC2CCCCC2C)c2ccccc12 (stereo not given)
inactive: NCI-H322M lung 31.7% | NCI-H460 lung 11.2%
active: NCI-H23 lung -19.7% | HOP-62 NSCLC -71.3% | HOP-92 NSCLC -60% | A549/ATCC NSCLC -31.4% | 786-0 renal -84.7% | COLO 205 colon -84.7%

COc1cc(CNCCN2C(=O)c3ccc4c5c(ccc(c35)C2=O)C(=O)N(CCNCc2cc(OC)c(OC)c(OC)c2)C4=O)cc(OC)c1OC
active: NCI-H23 lung -89.3% | NCI-H322M lung -68.3% | HOP-62 NSCLC -78% | NCI-H460 lung -81.7% | NCI-H522 lung -60.3% | A549/ATCC NSCLC -76.5% | 786-0 renal -93.6%

COC(=O)/C=C1/CCC2C3CCC4=CC(=O)C(Br)CC4(C)C3C(=O)CC12C (stereo not given)
inactive: NCI-H23 lung 67.5% | NCI-H322M lung 115% | HOP-62 NSCLC 80.6% | NCI-H460 lung 59.3% | HOP-92 NSCLC 76.6% | 786-0 renal 83.8% | COLO 205 colon 80.2%

Cc1ccc(N=c2nc3sc4c(C)ccc(C)c4n3c(N)c2C#N)cc1
inactive: NCI-H23 lung 90.2% | NCI-H322M lung 113% | HOP-62 NSCLC 101% | NCI-H460 lung 105% | HOP-92 NSCLC 76.6% | A549/ATCC NSCLC 100% | 786-0 renal 101% | COLO 205 colon 108%

COc1ccc(C2OCC(C)(C)CO2)cc1OC
inactive: NCI-H23 lung 98.3% | NCI-H322M lung 151% | HOP-62 NSCLC 117% | NCI-H460 lung 108% | NCI-H522 lung 117% | A549/ATCC NSCLC 100% | 786-0 renal 110% | COLO 205 colon 113%

COc1ccc(OC)c(C2C(C#N)=C(N)Oc3cc(O)ccc32)c1 (stereo not given)
inactive: NCI-H23 lung 88% | NCI-H322M lung 102% | HOP-62 NSCLC 97.4% | NCI-H460 lung 108% | NCI-H522 lung 80.3% | A549/ATCC NSCLC 97.1% | 786-0 renal 96.7% | COLO 205 colon 101%

COc1ccccc1-n1c(SCc2cc(OC)c(OC)c(OC)c2)nc2ccc(Cl)cc2c1=O
inactive: NCI-H23 lung 36.1% | NCI-H322M lung 55.1% | HOP-62 NSCLC 51.8% | NCI-H460 lung 10.8% | HOP-92 NSCLC 42.9% | A549/ATCC NSCLC 31.1% | 786-0 renal 51.1% | COLO 205 colon 28%

Nc1nc(N)c(C=Nc2ccc(Br)cc2)c(Nc2ccc(Br)cc2)n1
inactive: NCI-H23 lung 97.9% | NCI-H322M lung 72.9% | HOP-62 NSCLC 98.9% | NCI-H460 lung 95.9% | NCI-H522 lung 86.4% | A549/ATCC NSCLC 77.2% | 786-0 renal 92.9% | COLO 205 colon 117%

O=C1c2[nH]cc(CN[C@@H]3CCCN3)c2C(=O)c2c1c(O)c1ccccc1c2O
active: NCI-H23 lung -53.7% | NCI-H322M lung -95% | HOP-62 NSCLC -100% | NCI-H460 lung -92.6% | NCI-H522 lung -85.1% | A549/ATCC NSCLC -93.1% | 786-0 renal -83.1%

COc1cc(-c2ccc3cc(OC)c(OC)c(OC)c3c2)cc(OC)c1OC
inactive: NCI-H23 lung 65.4% | NCI-H322M lung 78.7% | HOP-62 NSCLC 61.3% | NCI-H460 lung 60.3% | NCI-H522 lung 34% | A549/ATCC NSCLC 50.8% | 786-0 renal 84%

Nc1nc(-c2ccnc(Cl)c2)nn1-c1nc2ccccc2s1
inactive: NCI-H23 lung 101% | NCI-H322M lung 100% | HOP-62 NSCLC 99.5% | NCI-H460 lung 107% | HOP-92 NSCLC 103% | A549/ATCC NSCLC 103% | 786-0 renal 109% | COLO 205 colon 116%

COc1ccc(-c2nc3sc(C)nn3c2-c2nc3cc(C)c(C)cc3[nH]2)cc1
inactive: NCI-H23 lung 93.9% | NCI-H322M lung 99.4% | HOP-62 NSCLC 91.8% | NCI-H460 lung 99.9% | HOP-92 NSCLC 87.9% | A549/ATCC NSCLC 96.3% | 786-0 renal 98.4% | COLO 205 colon 115%

O=C1C=CC(=O)N1CCCCCCCCCCN1C(=O)C=CC1=O
active: NCI-H522 lung -60.7%
inactive: NCI-H23 lung 85.2% | NCI-H322M lung 109% | HOP-62 NSCLC 88.7% | NCI-H460 lung 96.1% | A549/ATCC NSCLC 97.4% | 786-0 renal 88.7% | COLO 205 colon 65.7%

Cc1oc2c(c1C(=O)N1CC[C@@H](N)C1)C(=O)c1c(c(O)c3ccccc3c1O)C2=O
active: NCI-H460 lung 2.29%
inactive: NCI-H23 lung 45.3% | NCI-H322M lung 33.5% | HOP-62 NSCLC 31.9% | NCI-H522 lung 21% | A549/ATCC NSCLC 12.4% | 786-0 renal 41% | COLO 205 colon 13.1%

Nc1nc2c(s1)CCc1c-2c(Br)n(Cc2ccccc2)c1Br
inactive: NCI-H23 lung 91.8% | NCI-H322M lung 99.8% | HOP-62 NSCLC 64.9% | NCI-H460 lung 98.2% | A549/ATCC NSCLC 93.7% | 786-0 renal 102% | COLO 205 colon 85.6%
active: NCI-H522 lung -74.9%

Cc1ccc(S(=O)(=O)c2ccc3[nH]c(=O)[nH]c(=O)c3c2)cc1
inactive: NCI-H23 lung 102% | NCI-H322M lung 106% | HOP-62 NSCLC 106% | NCI-H460 lung 114% | NCI-H522 lung 84.9% | A549/ATCC NSCLC 80.7% | 786-0 renal 96.5% | COLO 205 colon 99.3%

O=C1CN2CCC1C/C2=C\c1ccnc2c(Cl)cccc12 (stereo not given)
inactive: NCI-H23 lung 92.2% | NCI-H322M lung 102% | HOP-62 NSCLC 82% | NCI-H460 lung 116% | NCI-H522 lung 88.9% | A549/ATCC NSCLC 107% | 786-0 renal 103% | COLO 205 colon 98%

COC(=O)[C@H]1CCCN1C(=O)[C@H]1CCCN1C(=O)[C@@H](Cc1c[nH]c2ccccc12)NC(=S)Nc1cc(C(F)(F)F)cc(C(F)(F)F)c1
inactive: NCI-H23 lung 69.2% | NCI-H322M lung 32.8% | HOP-62 NSCLC 78.6% | NCI-H460 lung 18.6% | NCI-H522 lung 85.7% | 786-0 renal 62.5% | COLO 205 colon 38.4%

COC(=O)[C@@H]1CCCN1C(=O)[C@@H]1CCCN1C(=O)[C@@H](Cc1c[nH]c2ccccc12)NC(=S)Nc1cc(C(F)(F)F)cc(C(F)(F)F)c1
inactive: NCI-H23 lung 74.2% | NCI-H322M lung 75.8% | HOP-62 NSCLC 83.3% | NCI-H460 lung 51.6% | NCI-H522 lung 73.2% | A549/ATCC NSCLC 56.4% | 786-0 renal 69.8% | COLO 205 colon 16.8%

COc1cc(/C=C/C(=O)C(=Cc2ccc(F)c(F)c2)C(=O)/C=C/c2ccc(O)c(OC)c2)ccc1O
active: NCI-H23 lung -24.6% | NCI-H460 lung 1.97% | NCI-H522 lung -48.3%
inactive: NCI-H322M lung 59.4% | HOP-62 NSCLC 22.1% | A549/ATCC NSCLC 44.2% | 786-0 renal 40.8% | COLO 205 colon 58.1%
